Our source for the growth inhibition, inhibition and outcome values is PubChem BioAssay.

Assay [1] in a line: antimalarial activity against Dd2 strain (AID 2302;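 active = growth inhibition above 50% at the single 2 µM test dose, taken to imply half-maximal potency below 2 µM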;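 also: 0% = DMSO untreated growth and 100% = chloroquine plus artemisinin killed control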). The note with it: P. falciparum Dd2 in RBCs, LDH growth readout, 72 h; at 2 µM; stronger effect = higher value.
Assay [2] can be described thus: HepG2 cytotoxicity, primary screen, cytotoxicity control for P. falciparum antimalarial project, cell-based, ATP luminescence (AID 2303;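 active = inhibition above 50%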;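 also: 0% = DMSO wells and 100% = digitonin-killed cells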). The conditions noted are these: HepG2 viability, 24-48 h, at 10 µM, stronger effect = higher value.
The target in assay [3] is L-lactate dehydrogenase (Plasmodium falciparum (isolate CDC / Honduras)) (UniProt Q27743). Briefly: PfLDH activity inhibition – cell lysate, 3D7 strain, counter-screen for P. falciparum growth inhibition project (AID 2304).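 Also: 0% = vehicle and 100% = reference inhibitor.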 The note with it: P. falciparum 3D7 crude extract, LDH APAD/NBT absorbance; at 2 µM; stronger effect = higher value. On the technique in general: A counterscreen serves to expose hits that act by an unwanted route or on another target.
Chain of L-lactate dehydrogenase (Plasmodium falciparum (isolate CDC / Honduras)) (Q27743 whole entry, looked up): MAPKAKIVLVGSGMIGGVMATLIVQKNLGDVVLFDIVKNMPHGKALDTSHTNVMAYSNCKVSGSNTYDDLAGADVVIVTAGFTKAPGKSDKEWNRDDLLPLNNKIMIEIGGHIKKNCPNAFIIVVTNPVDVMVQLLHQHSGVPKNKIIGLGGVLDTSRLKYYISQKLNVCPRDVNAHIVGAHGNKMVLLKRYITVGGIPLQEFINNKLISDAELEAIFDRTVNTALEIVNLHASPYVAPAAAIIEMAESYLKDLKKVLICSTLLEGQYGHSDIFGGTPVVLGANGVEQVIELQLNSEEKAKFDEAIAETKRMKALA

Assay [4] is described as follows: inhibition of 3D7 malaria parasite growth – strain 3D7 (AID 2306).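 Also: 0% = DMSO wells and 100% = chloroquine plus artemisinin control wells.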 The note with it: P. falciparum 3D7 erythrocytic growth, LDH absorbance, 72 h; at 2 µM; stronger effect = higher value.
Assay [5] addresses Calcium-dependent protein kinase 1 (Plasmodium falciparum (isolate 3D7)) (UniProt P62344). In words: PfCDPK1 kinase inhibitors, biochemical, TCAMS library (AID 1159585; cut-off not given, nearly all actives have IC50 up to about 0.98 µM;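 also: inhibitors leave more ATP so luminescence rises with inhibition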). The note with it: recombinant PfCDPK1, Kinase-Glo ATP depletion luminescence. Background: Kinase-Glo reads ATP consumption through a luciferase reaction.
Assay [6] concerns the target Plasmodium falciparum protein kinase 6 (PK6, PF3D7_1337100) (UniProt Q8IDW1). In words: PfPK6 kinase inhibitors, biochemical, TCAMS library (AID 1159586). The note with it: recombinant PfPK6, Kinase-Glo ATP depletion luminescence.
The target of assay [7] is Protein kinase 7 (PK7), Plasmodium falciparum 3D7 (PF3D7_0213400) (UniProt Q7YTF7). In words: inhibition of Plasmodium PK7 catalytic activity – biochemical, TCAMS antimalarial set, Kinase-Glo luminescence (AID 1159587). The conditions noted are these: recombinant PfPK7, Kinase-Glo ATP depletion luminescence.
Chain of Protein kinase 7 (PK7), Plasmodium falciparum 3D7 (PF3D7_0213400) (Q7YTF7 1-343): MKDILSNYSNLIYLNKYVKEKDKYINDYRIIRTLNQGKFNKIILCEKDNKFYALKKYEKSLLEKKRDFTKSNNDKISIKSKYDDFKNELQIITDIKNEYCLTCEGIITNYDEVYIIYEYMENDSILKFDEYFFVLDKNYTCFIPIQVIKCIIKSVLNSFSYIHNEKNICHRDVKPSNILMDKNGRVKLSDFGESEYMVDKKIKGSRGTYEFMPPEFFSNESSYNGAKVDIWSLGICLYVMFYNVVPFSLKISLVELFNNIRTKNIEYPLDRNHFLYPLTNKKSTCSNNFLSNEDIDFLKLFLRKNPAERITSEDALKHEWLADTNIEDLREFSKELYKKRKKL
Assay [8] addresses Calcium-dependent protein kinase 4 (Plasmodium falciparum (isolate 3D7)) (UniProt Q8IBS5). In words: PfCDPK4 kinase inhibitors, biochemical, TCAMS library (AID 1159588; cut-off not given, nearly all actives have IC50 up to about 0.91 µM). The conditions noted are these: recombinant PfCDPK4, Kinase-Glo ATP depletion luminescence.

Unmarked numbers belong to inactive results. For some of these results: Measured potencies and affinities stand elsewhere. Active and inactive are the calls of the source. Unless noted, no rule for the calls is given here.

Chain of Calcium-dependent protein kinase 4 (Plasmodium falciparum (isolate 3D7)) (Q8IBS5 whole entry, looked up): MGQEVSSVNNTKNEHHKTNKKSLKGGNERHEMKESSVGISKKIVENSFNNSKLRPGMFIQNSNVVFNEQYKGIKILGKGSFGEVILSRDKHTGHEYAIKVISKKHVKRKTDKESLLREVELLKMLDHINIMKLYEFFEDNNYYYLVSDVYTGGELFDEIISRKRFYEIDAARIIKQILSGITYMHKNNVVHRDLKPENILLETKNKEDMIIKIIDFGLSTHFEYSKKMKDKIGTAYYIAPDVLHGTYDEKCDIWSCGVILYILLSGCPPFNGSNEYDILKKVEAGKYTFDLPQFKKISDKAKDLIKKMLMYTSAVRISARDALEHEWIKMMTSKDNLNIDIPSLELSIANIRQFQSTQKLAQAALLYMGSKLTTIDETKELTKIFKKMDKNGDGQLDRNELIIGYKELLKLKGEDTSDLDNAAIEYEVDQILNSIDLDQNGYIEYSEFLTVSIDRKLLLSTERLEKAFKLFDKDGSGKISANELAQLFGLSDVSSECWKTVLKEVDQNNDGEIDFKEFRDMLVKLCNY
Chain of Plasmodium falciparum protein kinase 6 (PK6, PF3D7_1337100) (Q8IDW1 1-305): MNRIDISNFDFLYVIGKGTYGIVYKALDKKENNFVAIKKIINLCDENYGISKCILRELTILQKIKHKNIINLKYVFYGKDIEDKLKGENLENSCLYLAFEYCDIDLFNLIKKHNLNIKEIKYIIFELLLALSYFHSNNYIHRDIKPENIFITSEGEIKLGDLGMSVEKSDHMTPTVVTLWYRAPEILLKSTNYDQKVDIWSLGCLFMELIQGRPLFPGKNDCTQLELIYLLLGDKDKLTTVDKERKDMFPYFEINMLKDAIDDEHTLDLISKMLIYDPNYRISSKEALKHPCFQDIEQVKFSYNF
Chain of Calcium-dependent protein kinase 1 (Plasmodium falciparum (isolate 3D7)) (P62344 whole entry, looked up): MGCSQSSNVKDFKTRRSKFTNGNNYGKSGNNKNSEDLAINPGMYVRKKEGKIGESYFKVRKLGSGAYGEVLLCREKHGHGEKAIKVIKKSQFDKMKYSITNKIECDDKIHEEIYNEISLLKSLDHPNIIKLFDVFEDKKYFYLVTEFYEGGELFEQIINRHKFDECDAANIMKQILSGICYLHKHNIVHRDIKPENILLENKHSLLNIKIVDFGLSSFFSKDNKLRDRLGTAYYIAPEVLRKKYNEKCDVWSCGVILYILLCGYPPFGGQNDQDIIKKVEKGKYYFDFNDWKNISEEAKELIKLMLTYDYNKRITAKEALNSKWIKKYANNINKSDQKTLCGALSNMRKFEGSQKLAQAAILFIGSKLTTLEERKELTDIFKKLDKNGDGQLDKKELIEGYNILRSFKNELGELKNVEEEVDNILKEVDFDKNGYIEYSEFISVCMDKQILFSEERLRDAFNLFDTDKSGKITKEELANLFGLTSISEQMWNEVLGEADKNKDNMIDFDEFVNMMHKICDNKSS

On to `CCCOc1cc(NC(=O)Nc2ccnc3ccccc23)cc(OCCC)c1`, for which the growth inhibition was 98% (active) in assay [1] and 102% (active) in assay [4]. Also, the values for the inhibition in assay [2] and in assay [3] were 6% and -1%, respectively. Moreover, the outcome in assay [5], in assay [6], in assay [7] and in assay [8] was inactive.

On to `CN(C)Cc1ccc2cc(NC(=O)c3ccc(-c4ccc(Cl)cc4)cc3)ccc2c1`, for which the growth inhibition is 22% in assay [1] and 92% (active) in assay [4]. The inhibition (usually the change of the read-out against control, counted positive when it falls) in assay [2] was 21%; in assay [3], -3%. The outcome in assay [5], in assay [6], in assay [7] and in assay [8] was inactive.

Regarding `NS(=O)(=O)c1ccccc1Nc1nc(Nc2ccc(N3CCOCC3)cc2)nc2c1CCC2`, the growth inhibition is 99% (active) in assay [1] and 96% (active) in assay [4]. Moreover, the inhibition was 21% in assay [2] and -1% in assay [3]. Besides, the outcome in assay [5], in assay [6], in assay [7] and in assay [8] was inactive.

For the molecule `CCCCCCCN1CC[C@@H](CCCc2ccnc3ccc(OC)cc23)[C@@H](CCN)C1`, the results for the growth inhibition in assay [1] and in assay [4] were 11% and 102% (active), respectively. The inhibition is 50% (active) in assay [2] and -5% in assay [3]. Further, the result in assay [5], in assay [6], in assay [7] and in assay [8] was inactive.

In the case of `O=C(Nc1ccc(-c2nc3ccccc3[nH]2)cc1)c1ccc(S(=O)(=O)N2CCCCCC2)cc1`, the growth inhibition is 21% in assay [1] and 97% (active) in assay [4]. Besides, the inhibition was 8% in assay [2] and -6% in assay [3]. Also, the result in assay [5], in assay [6], in assay [7] and in assay [8] was inactive.

Turning to `Oc1ccc(CCNCCCCNCCc2ccc(Cl)cc2)cc1O`, the results for the growth inhibition in assay [1] and in assay [4] were -1% and 94% (active), respectively. The inhibition in assay [2] is 33%; in assay [3], -1%. In addition, the outcome in assay [5], in assay [6], in assay [7] and in assay [8] was inactive.

For `COc1ccc(CNC(=O)c2cnc3c(O)cccc3c2Nc2cccc(NC(=O)c3ccc(Cl)c(Cl)c3)c2)cc1`, the growth inhibition in assay [1] is 89% (active); in assay [4] it was 96% (active). Moreover, the inhibition was 54% (active) in assay [2] and 4% in assay [3]. Further, the outcome in assay [5], in assay [6], in assay [7] and in assay [8] was inactive.

For `CCN(CCCN1CCCCC1)c1cc(C)nc(Nc2cc(Br)ccc2C)n1`, the growth inhibition in assay [1] was 39%; in assay [4], 98% (active). In addition, the results for the inhibition in assay [2] and in assay [3] were 32% and -7%, respectively. For the same molecule, the outcome in assay [5], in assay [6], in assay [7] and in assay [8] was inactive.

With `O[C@@H](c1ccccc1)[C@@H]1CN(CCC2C[C@@H]3CC[C@H]2C3)CC[C@@]1(O)c1ccccc1` (stereo not given in full), the growth inhibition is 99% (active) in assay [1] and 97% (active) in assay [4]. The inhibition in assay [2] is -1%; in assay [3] it was -2%. Further, the result in assay [5], in assay [6], in assay [7] and in assay [8] was inactive.

Take `CC(=O)N(Cc1nc(-c2cc(Cl)c(Cl)s2)cs1)c1c(C)cccc1C`: the growth inhibition is 95% (active) in assay [1] and 98% (active) in assay [4]. The inhibition in assay [2] was 5%; in assay [3] it was 3%. The result in assay [5], in assay [6], in assay [7] and in assay [8] was inactive.

On to `O=C(Nc1ccccc1)Nc1cccc(-c2nn3c(OCC4CCCCN4)cccc3c2-c2ccncc2)c1` (stereo not given), for which the values for the growth inhibition in assay [1] and in assay [4] were 82% (active) and 97% (active), respectively. Moreover, the inhibition is 9% in assay [2] and -7% in assay [3]. The result in assay [5], in assay [6], in assay [7] and in assay [8] was inactive.

As to `CCN1CCN(c2cc(C)c3cc(NC(=O)c4ccc(N(CC)CC)cc4)ccc3n2)CC1`, the growth inhibition in assay [1] is 41%; in assay [4], 95% (active). In addition, the inhibition in assay [2] was 38%; in assay [3], 1%. The result in assay [5], in assay [6], in assay [7] and in assay [8] was inactive.

Take `COc1ccc2nc(C)cc(NN=Cc3ccc([N+](=O)[O-])cc3)c2c1`: the growth inhibition is 70% (active) in assay [1] and 103% (active) in assay [4]. The figures for the inhibition in assay [2] and in assay [3] were -3% and -5%, respectively. In addition, the result in assay [5], in assay [6], in assay [7] and in assay [8] was inactive.

Regarding `CCCC(C(=O)OCCN(CC)CC)(c1ccc(Cl)cc1)c1ccc(Cl)cc1`, the results for the growth inhibition in assay [1] and in assay [4] were 87% (active) and 91% (active), respectively. Moreover, the inhibition is 7% in assay [2] and 2% in assay [3]. The result in assay [5], in assay [6], in assay [7] and in assay [8] was inactive.

`Cc1cnc(CS(=O)c2nc3ccc(C(F)(F)F)cc3[nH]2)cc1OCc1ccccc1` (stereo not given): the growth inhibition in assay [1] was 76% (active); in assay [4] it was 93% (active). The inhibition in assay [2] is -7%; in assay [3] it was -2%. The result in assay [5], in assay [6], in assay [7] and in assay [8] was inactive.

On to `c1ccc(Oc2ccc(Nc3ccnc4cc(-c5ccc(CNCCN6CCOCC6)o5)ccc34)cc2)nc1`, for which the results for the growth inhibition in assay [1] and in assay [4] were 100% (active) and 101% (active), respectively. Also, the inhibition in assay [2] was -7%; in assay [3], -2%. Moreover, the result in assay [5], in assay [6], in assay [7] and in assay [8] was inactive.

As for `Clc1nc2ccccn2c1C=Cc1ccc2ccccc2n1`, the values for the growth inhibition in assay [1] and in assay [4] were 75% (active) and 86% (active), respectively. Further, the inhibition in assay [2] is -31%; in assay [3], -6%. Moreover, the result in assay [5], in assay [6], in assay [7] and in assay [8] was inactive.

Regarding `Cc1ccc(CN2CCN(c3cc4c(cc3Cl)CCN4C(=O)Cc3ccc(NC(=O)c4ccc(C(F)(F)F)cc4)cc3)CC2)cc1`, the growth inhibition in assay [1] was -8%; in assay [4], 88% (active). Also, the figures for the inhibition in assay [2] and in assay [3] were 15% and 4%, respectively. Moreover, the result in assay [5], in assay [6], in assay [7] and in assay [8] was inactive.

In the case of `O=S(=O)(/C=C/c1ccccc1)N(Cc1ccc(-c2ccc(CNCCc3ccccc3)cc2)cc1)CC1CCCCN1` (stereo not given), the growth inhibition is 96% (active) in assay [1] and 100% (active) in assay [4]. The inhibition in assay [2] is 99% (active); in assay [3] it was -2%. Besides, the outcome in assay [5], in assay [6], in assay [7] and in assay [8] was inactive.

As to `CC(=O)Nc1cccc(C(=O)Nc2cccc(-c3ccc(-c4nc5ccc(F)cc5[nH]4)cc3)c2)c1`, the growth inhibition in assay [1] was 9%; in assay [4] it was 95% (active). Besides, the inhibition in assay [2] was 60% (active); in assay [3], 5%. In addition, the outcome in assay [5], in assay [6], in assay [7] and in assay [8] was inactive.
